From PubChem BioAssay (EPA / NIEHS)
Several values for one entry are separate records, joined by “and”; a condition that tells them apart may be missing. Equal values may be shown once. Inconclusive results are not listed. Some compounds were tested as several samples or in several runs, with calls that do not always agree. Activity calls are given as the source filed them. The calls were made as follows, unless noted: active = hit-call score of the fitted dose curve at least 0.9, where 1 is the maximum; inconclusive = response in the unintended direction; inactive = score below 0.9.

Assays:
[1] = ATG_GRE_CIS: Attagene CIS-FACTORIAL HepG2 Assay for human Glucocorticoid Response Elements (GRE) (AID 2282947; active = hit-call score of the fitted dose curve at least 0.9, where 1 is the maximum; inactive = score below 0.9); conditions: HepG2 GRE cis-reporter, Attagene multiplex mRNA; actives raise or lower the signal
Procedure, shortened: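 Read-out: fluorescent reporter-transcript fragments separated by capillary electrophoresis after RT-PCR. Transiently transfected HepG2 cells carrying cis-element-driven reporter units were dosed for 24 h; gain or loss of signal fitted against DMSO control.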

[2] = target: Hepatocyte nuclear factor 6 (Homo sapiens) (UniProt Q9UBC0); experiment: ATG_HNF6_CIS: Attagene CIS-FACTORIAL HepG2 Assay for human Hepatocyte Nuclear Factor 6 (HNF6) (AID 2282952; active = hit-call score of the fitted dose curve at least 0.9, where 1 is the maximum; inactive = score below 0.9); conditions: HepG2 Attagene cis-factorial HNF6 reporter transcription; actives raise or lower the signal
Sequence of Hepatocyte nuclear factor 6 (Homo sapiens) (Q9UBC0 whole entry, looked up): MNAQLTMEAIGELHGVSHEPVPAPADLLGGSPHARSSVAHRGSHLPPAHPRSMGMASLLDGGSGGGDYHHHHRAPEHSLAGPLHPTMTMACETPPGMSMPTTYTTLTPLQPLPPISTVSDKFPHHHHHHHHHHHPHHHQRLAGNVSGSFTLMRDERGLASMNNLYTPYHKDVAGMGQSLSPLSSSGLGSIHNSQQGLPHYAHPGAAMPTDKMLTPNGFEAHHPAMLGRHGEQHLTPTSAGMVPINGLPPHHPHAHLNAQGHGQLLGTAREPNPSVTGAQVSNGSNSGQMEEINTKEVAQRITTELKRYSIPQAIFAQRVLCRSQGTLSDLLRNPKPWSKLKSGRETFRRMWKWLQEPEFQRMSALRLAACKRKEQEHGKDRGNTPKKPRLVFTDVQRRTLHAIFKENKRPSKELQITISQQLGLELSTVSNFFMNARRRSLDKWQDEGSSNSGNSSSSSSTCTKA
Procedure, shortened: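 Endogenous transcription factor activity in human HepG2 liver cells was captured through cis-regulated reporter constructs. After 24 h treatment, reporter mRNA was measured by RT-PCR with capillary electrophoresis, and activity was fitted in both directions relative to DMSO.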

[3] = ATG_PBREM_CIS: Attagene CIS-FACTORIAL HepG2 Assay for human Phenobarbital-responsive Enhancer Module (PBREM) (AID 2282955; active = hit-call score of the fitted dose curve at least 0.9, where 1 is the maximum; inactive = score below 0.9); conditions: HepG2 PBREM cis-reporter, Attagene multiplexed transcription; actives raise or lower the signal
Procedure, shortened: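 HepG2 cells transiently transfected with multiple cis-regulated reporter transcription units; endogenous factor activity at the PBREM element measured as reporter mRNA 24 h after dosing, via RT-PCR and capillary electrophoresis of fluorescent fragments; bidirectional fitting versus DMSO.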

[4] = ATG_M_32_TRANS: Attagene TRANS-FACTORIAL HepG2 Assay for M32 Transcription Factor (Internal Marker) (AID 2282984); conditions: HepG2 Attagene TRANS M32 internal marker reporter
Procedure, shortened: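 Read-out: fluorescent reporter cDNA fragments resolved by capillary electrophoresis after RT-PCR of total RNA. Transfected HepG2 cells were exposed to chemical for 24 h. Activity scored in the positive direction relative to DMSO.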

[5] = ATG_NFI_CIS: Attagene CIS-FACTORIAL HepG2 Assay for human Nuclear Factor I (NFI) (AID 2282989; active = hit-call score of the fitted dose curve at least 0.9, where 1 is the maximum; inactive = score below 0.9); conditions: HepG2 cis-regulatory reporter, NFI response element transcription; actives raise or lower the signal
Procedure, shortened: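 Endogenous TF activity in HepG2 cells transiently transfected with cis-element-driven multiplexed reporter units, read 24 h after dosing. Reporter mRNA quantified by RT-PCR, 6-FAM labelling, HpaI digestion and capillary electrophoresis; bidirectional fit versus DMSO.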

[6] = ATG_NF_kB_CIS: Attagene CIS-FACTORIAL HepG2 Assay for human Nuclear Factor Kappa B (NF-kB) (AID 2282991; active = hit-call score of the fitted dose curve at least 0.9, where 1 is the maximum; inactive = score below 0.9); conditions: HepG2 Attagene cis-factorial NF-kB reporter mRNA; actives raise or lower the signal
Procedure, shortened: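 HepG2 cells transiently transfected with multiplexed cis-element reporter units measuring endogenous transcription factor activity; reporter mRNA read 24 h after dosing by RT-PCR, fluorescent labelling, HpaI digestion and capillary electrophoresis. Bidirectional fit against DMSO baseline.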

[7] = target: Retinoic acid receptor RXR-alpha (Homo sapiens) (UniProt P19793); experiment: ATG_RXRa_TRANS: Attagene TRANS-FACTORIAL HepG2 Assay for human Retinoid X Receptor alpha (RXRa) (AID 2283012)
Sequence of Retinoic acid receptor RXR-alpha (Homo sapiens) (P19793 whole entry, looked up, the tested form may be a part): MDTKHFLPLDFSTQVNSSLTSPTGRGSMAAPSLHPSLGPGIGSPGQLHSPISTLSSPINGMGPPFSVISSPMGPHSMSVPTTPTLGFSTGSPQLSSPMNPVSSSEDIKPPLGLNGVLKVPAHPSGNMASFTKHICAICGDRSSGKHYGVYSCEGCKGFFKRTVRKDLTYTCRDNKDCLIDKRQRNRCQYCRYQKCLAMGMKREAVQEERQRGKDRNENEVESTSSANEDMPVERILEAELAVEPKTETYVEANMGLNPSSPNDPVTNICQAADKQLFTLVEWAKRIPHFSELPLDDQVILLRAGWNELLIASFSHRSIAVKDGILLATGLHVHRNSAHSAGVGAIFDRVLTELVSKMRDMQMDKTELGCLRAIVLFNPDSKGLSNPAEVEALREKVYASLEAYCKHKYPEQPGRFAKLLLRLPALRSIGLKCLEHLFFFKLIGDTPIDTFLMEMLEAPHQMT
Procedure, shortened: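 Chimeric NR-GAL4 trans-activation in HepG2, 24 h treatment; reporter transcripts quantified by fluorescence on capillary electrophoresis, analysed for upward change from DMSO.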

[8] = target: human Retinoid X Receptor beta (RXRb), RXRB (gene 6257) (UniProt P28702); experiment: ATG_RXRb_TRANS: Attagene TRANS-FACTORIAL HepG2 Assay for human Retinoid X Receptor beta (RXRb) (AID 2283013)
Sequence of human Retinoid X Receptor beta (RXRb), RXRB (gene 6257) (P28702 whole entry, looked up, the tested form may be a part): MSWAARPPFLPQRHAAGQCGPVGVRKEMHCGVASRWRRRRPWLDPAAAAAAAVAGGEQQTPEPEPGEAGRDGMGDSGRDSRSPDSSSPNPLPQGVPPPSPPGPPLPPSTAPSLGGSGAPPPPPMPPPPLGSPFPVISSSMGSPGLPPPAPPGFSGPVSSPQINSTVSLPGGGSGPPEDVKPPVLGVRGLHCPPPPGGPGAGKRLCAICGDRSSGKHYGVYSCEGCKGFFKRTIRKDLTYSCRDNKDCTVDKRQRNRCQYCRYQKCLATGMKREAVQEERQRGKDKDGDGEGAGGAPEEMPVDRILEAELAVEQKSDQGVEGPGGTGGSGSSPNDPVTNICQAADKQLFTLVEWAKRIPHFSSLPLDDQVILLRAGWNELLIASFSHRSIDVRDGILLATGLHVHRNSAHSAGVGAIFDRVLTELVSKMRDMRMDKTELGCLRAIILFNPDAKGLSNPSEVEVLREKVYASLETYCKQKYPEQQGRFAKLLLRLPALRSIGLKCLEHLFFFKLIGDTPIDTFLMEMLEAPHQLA
Procedure, shortened: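 After a 24 h incubation with test chemical, transfected HepG2 cells carrying NR-Gal4 fusions and GAL4-UAS reporter transcription units yield RNA whose reporter cDNA is FAM-labelled, HpaI-cut and sized by capillary electrophoresis; increases over DMSO are scored.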

[9] = target: human Vitamin D Receptor (VDR), VDR (gene 7421) (UniProt P11473); experiment: ATG_VDR_TRANS: Attagene TRANS-FACTORIAL HepG2 Assay for human Vitamin D Receptor (VDR) (AID 2283022)
Sequence of human Vitamin D Receptor (VDR), VDR (gene 7421) (P11473 whole entry, looked up, the tested form may be a part): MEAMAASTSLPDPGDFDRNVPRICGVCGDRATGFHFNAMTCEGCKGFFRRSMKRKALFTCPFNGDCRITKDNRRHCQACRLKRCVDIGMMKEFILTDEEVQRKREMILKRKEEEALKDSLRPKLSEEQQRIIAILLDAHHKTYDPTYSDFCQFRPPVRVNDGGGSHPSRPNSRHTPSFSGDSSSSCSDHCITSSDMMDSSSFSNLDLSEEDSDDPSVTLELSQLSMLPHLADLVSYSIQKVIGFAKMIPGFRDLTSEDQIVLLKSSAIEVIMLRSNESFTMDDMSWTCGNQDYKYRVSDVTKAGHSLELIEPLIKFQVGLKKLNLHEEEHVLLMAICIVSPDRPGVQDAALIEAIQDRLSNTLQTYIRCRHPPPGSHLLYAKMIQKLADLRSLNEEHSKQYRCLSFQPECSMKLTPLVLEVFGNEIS
Procedure, shortened: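 Fluorescence of labelled reporter cDNA fragments, resolved by capillary electrophoresis, gives mRNA induction after 24 h treatment of HepG2 cells carrying transfected Gal4-fusion reporter units. Activity is fitted in the positive direction with DMSO as baseline.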

[10] = TOX21_p53_BLA_p2_viability: Viability Assessment in the Tox21 HCT-116 p53 Agonism Beta-lactamase Assay, Phase 2 (AID 2283591);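 also: compound exposure lasted 16 h at 37 °C; actives lower the ATP signal meaning cytotoxicity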
Procedure, shortened: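 HCT116 p53-bla cells, 4000/well, dosed after 5 h plating (217-fold dilution of DMSO stocks) and incubated 16 h at 37C. Viability taken as cellular ATP by CellTiter-Glo luminescence after 30 min RT; signal loss marks cytotoxicity.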

[11] = target: Cellular tumor antigen p53 (Homo sapiens) (UniProt P04637); experiment: TOX21_p53_BLA_p2_ratio: Tox21 HCT-116 p53 Agonism Beta-lactamase Assay, Ratio, Phase 2 (AID 2283592)
Sequence of Cellular tumor antigen p53 (Homo sapiens) (P04637 whole entry, looked up): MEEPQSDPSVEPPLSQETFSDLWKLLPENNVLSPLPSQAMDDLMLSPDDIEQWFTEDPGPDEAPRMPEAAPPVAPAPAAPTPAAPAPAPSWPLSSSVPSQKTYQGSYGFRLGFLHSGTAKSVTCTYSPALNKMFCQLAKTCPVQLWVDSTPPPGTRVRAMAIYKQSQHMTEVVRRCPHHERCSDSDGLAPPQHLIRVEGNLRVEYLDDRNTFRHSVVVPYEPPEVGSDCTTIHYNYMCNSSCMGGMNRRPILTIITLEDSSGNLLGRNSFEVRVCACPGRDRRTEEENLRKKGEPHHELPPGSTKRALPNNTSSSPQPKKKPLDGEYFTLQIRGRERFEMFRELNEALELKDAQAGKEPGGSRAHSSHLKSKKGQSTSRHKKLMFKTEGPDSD
Procedure, shortened: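 Cleaved-to-uncleaved substrate ratio (460 vs 530 nm) measured in HCT116 cells with an inducible beta-lactamase reporter linked to p53 activity. Compounds incubated 16 h at 37C before 2 h room-temperature CCF4-AM loading.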

[12] = target: Cellular tumor antigen p53 (Homo sapiens) (UniProt P04637); experiment: TOX21_p53_BLA_p3_ratio: Tox21 HCT-116 p53 Agonism Beta-lactamase Assay, Ratio, Phase 3 (AID 2283596)
Procedure, shortened: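 Cells were seeded at 4000/well, rested 5 h at 37C, then dosed with DMSO compound solutions (217-fold dilution) for 16 h. CCF4-AM substrate was loaded for 2 h at room temperature, and the 460/530 nm emission ratio was fitted for gain of signal versus DMSO.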

[13] = target: Cellular tumor antigen p53 (Homo sapiens) (UniProt P04637); experiment: TOX21_p53_BLA_p4_ratio: Tox21 HCT-116 p53 Agonism Beta-lactamase Assay, Ratio, Phase 4 (AID 2283601)
Procedure, shortened: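 HCT-116 p53 beta-lactamase reporter cells (4000/well) preincubated 5 h, then compound (217-fold dilution of DMSO stock) for 16 h at 37C. CCF4-AM substrate added 2 h at room temperature; 460/530 nm emission ratio fitted upward versus DMSO.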

[14] = ATG_M_19_CIS: Attagene CIS-FACTORIAL HepG2 Assay for M19 Transcription Factor (Internal Marker) (AID 2282939; active = hit-call score of the fitted dose curve at least 0.9, where 1 is the maximum; inactive = score below 0.9); conditions: HepG2 Attagene CIS-FACTORIAL M19 internal marker reporter; actives raise or lower the signal
Procedure, shortened: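 HepG2 cells transiently transfected with cis-regulated multiplexed reporter units, dosed 24 h. Reporter mRNA quantified by RT-PCR and capillary electrophoresis; internal background marker fitted bidirectionally versus DMSO.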

[15] = ATG_GATA_CIS: Attagene CIS-FACTORIAL HepG2 Assay for human GATA Binding Protein (AID 2282944; active = hit-call score of the fitted dose curve at least 0.9, where 1 is the maximum; inactive = score below 0.9); conditions: HepG2 GATA cis-element reporter, Attagene multiplex mRNA; actives raise or lower the signal
Procedure, shortened: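 HepG2 cells transiently transfected with multiplexed cis-element reporter units measure endogenous GATA activity; after 24 h compound exposure, reporter mRNA quantified by RT-PCR and capillary electrophoresis. Changes fitted in both directions vs DMSO.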

[16] = target: Paired box protein Pax-6 (Homo sapiens) (UniProt P26367); experiment: ATG_Pax6_CIS: Attagene CIS-FACTORIAL HepG2 Assay for human Paired Box 6 (PAX6) (AID 2282956; active = hit-call score of the fitted dose curve at least 0.9, where 1 is the maximum; inactive = score below 0.9); conditions: HepG2 CIS-FACTORIAL PAX6 reporter transcription, RNA readout; actives raise or lower the signal
Sequence of Paired box protein Pax-6 (Homo sapiens) (P26367 whole entry, looked up): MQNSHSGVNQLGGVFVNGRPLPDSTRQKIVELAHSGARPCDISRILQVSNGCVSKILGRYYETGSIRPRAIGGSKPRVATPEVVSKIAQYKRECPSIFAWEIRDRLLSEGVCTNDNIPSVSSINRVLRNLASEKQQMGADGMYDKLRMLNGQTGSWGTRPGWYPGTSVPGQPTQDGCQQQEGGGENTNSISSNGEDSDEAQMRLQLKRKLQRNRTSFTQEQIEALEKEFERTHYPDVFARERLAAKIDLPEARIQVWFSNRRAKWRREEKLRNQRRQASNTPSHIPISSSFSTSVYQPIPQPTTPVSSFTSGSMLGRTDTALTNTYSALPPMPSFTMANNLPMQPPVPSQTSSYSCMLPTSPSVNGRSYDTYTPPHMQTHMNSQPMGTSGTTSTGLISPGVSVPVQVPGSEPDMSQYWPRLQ
Procedure, shortened: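 Fluorescent RT-PCR products separated by capillary electrophoresis report PAX6-linked promoter mRNA in HepG2 cells 24 h post-dose. Curves fitted bidirectionally, DMSO as negative control.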

[17] = target: Hepatocyte nuclear factor 4-alpha (Homo sapiens) (UniProt P41235); experiment: ATG_HNF4a_TRANS: Attagene TRANS-FACTORIAL HepG2 Assay for human Hepatocyte Nuclear Factor 4 alpha (HNF4a) (AID 2282982); conditions: HepG2 HNF4a transactivation reporter, mRNA readout
Sequence of Hepatocyte nuclear factor 4-alpha (Homo sapiens) (P41235 whole entry, looked up): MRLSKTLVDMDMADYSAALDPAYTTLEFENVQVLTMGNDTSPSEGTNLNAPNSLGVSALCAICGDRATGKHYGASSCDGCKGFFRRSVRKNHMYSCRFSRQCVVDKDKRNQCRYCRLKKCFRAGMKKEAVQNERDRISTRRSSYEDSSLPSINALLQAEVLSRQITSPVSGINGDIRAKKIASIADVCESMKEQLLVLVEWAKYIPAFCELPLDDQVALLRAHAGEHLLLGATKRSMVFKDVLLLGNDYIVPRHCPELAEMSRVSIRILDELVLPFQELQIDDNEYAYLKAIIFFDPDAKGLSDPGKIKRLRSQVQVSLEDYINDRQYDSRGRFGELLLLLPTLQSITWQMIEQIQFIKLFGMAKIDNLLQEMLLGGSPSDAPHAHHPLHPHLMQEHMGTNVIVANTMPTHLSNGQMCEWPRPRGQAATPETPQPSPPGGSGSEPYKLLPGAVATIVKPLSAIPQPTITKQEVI
Procedure, shortened: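 Transient MRTU transfection of HepG2, 24 h dosing. Readout: reporter mRNA via RT-PCR + capillary electrophoresis, fluorescence; activity fit upward relative to DMSO control.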

[18] = ATG_M_06_TRANS: Attagene TRANS-FACTORIAL HepG2 Assay for M06 Transcription Factor (Internal Marker) (AID 2282983); conditions: HepG2 Attagene TRANS M06 internal marker reporter;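 also: reporter transcript level by RT-PCR then capillary electrophoresis fluorescence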
Procedure, shortened: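 Human liver HepG2 cells bearing transiently transfected chimeric NR-GAL4 reporter units were treated with chemicals for 24 h. Total RNA was reverse-transcribed, reporter sequences amplified and labelled, then quantified by capillary electrophoresis. Activity was fitted upward relative to DMSO.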

[19] = ATG_TA_CIS: Attagene CIS-FACTORIAL HepG2 Assay for human TA Basal Promoter (AID 2282964; active = hit-call score of the fitted dose curve at least 0.9, where 1 is the maximum; inactive = score below 0.9); conditions: HepG2 Attagene CIS-factorial TA basal promoter reporter; actives raise or lower the signal
Procedure, shortened: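 HepG2 cells transiently transfected with multiple reporter units under cis promoter elements, reporting endogenous transcription factor activity; this endpoint tracks the TA basal promoter as background control. Reporter mRNA after 24 h dosing measured by RT-PCR/capillary electrophoresis; bidirectional fits versus DMSO.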

[20] = target: Cellular tumor antigen p53 (Homo sapiens) (UniProt P04637); experiment: TOX21_p53_BLA_p5_ratio: Tox21 HCT-116 p53 Agonism Beta-lactamase Assay, Ratio, Phase 5 (AID 2283599)
Procedure, shortened: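 HCT-116 p53-bla cells (4000/well) plated 5 h, dosed with compound (217-fold DMSO dilution) for 16 h at 37 C; CCF4-AM substrate 2 h at room temperature. Activity is the 460/530 nm emission ratio (405 nm excitation), fitted in gain-of-signal direction versus DMSO.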

Measured: AC50

C/C=C(\C)C(=O)OCC/C=C\CC
not listed: [14] | [15] | [16] | [17] | [18] | [19] | [20]
inactive: all other assays above

CCCCCCOC(=O)CCCCCCCC(=O)OCCCCCC
not listed: [2] | [7] | [10] | [11] | [12] | [13] | [19] | [20]
inactive: all other assays above

O=C1NC(=O)[C@@H]2CC=CC[C@H]12
not listed: [4] | [6]
inactive: all other assays above

CC/C=C/CCO
inactive: [15] | [1] | [19] | [18] | [8] | [9] | [10] | [11] | [12] | [20] | [13]

NCc1ccccc1
not listed: [6] | [7] | [9] | [12] | [14] | [15] | [16] | [18]
inactive: all other assays above

O=C(O)c1nc(Cl)c(Cl)c(Cl)c1Cl
inactive: [15] | [1] | [3] | [16] | [19] | [17] | [18] | [4] | [5] | [9]

O=[N+]([O-])c1ccccc1C(F)(F)F
inactive: [15] | [3] | [16] | [17] | [5] | [9] | [11] | [12] | [20] | [13]

O=C1CCCCCCCCCCCCCC1
active: [7] 26.5 µM | [8] 13 µM
not listed: [10] | [13] | [14] | [17]
inactive: all other assays above

c1cc[c]([Bi]([c]2ccccc2)[c]2ccccc2)cc1
active: [8] 7.42 µM
not listed: [4] | [5] | [10] | [11] | [12] | [13] | [14] | [20]
inactive: all other assays above

CC[N+](CC)(CC(=O)Nc1c(C)cccc1C)Cc1ccccc1 (tested in a mixture with another compound)
inactive: [15] | [16] | [19] | [17] | [18]

C=C1CC[C@H]2C[C@@H]1C2(C)C
inactive: [14] | [2] | [16] | [19] | [17] | [18] | [5] | [6] | [7] | [9]

O=[N+]([O-])c1ccc2nc[nH]c2c1
inactive: [14] | [3] | [19] | [5] | [6]

CC(C)CC(=O)O
not listed: [4] | [7] | [8]
inactive: all other assays above

CCCCCCCCCC/C=C/C1CC(=O)OC1=O (configuration not stated)
not listed: [17]
inactive: all other assays above

CCC(C)(CCC(C)C)C(=O)O (configuration not stated)
inactive: [15] | [2] | [16] | [19] | [17] | [18] | [4] | [5] | [6] | [9]

CNC[C@H](O)[C@@H](O)[C@H](O)[C@H](O)CO
not listed: [1] | [7] | [8] | [14] | [17]
inactive: all other assays above

CCC(C)=NO
not listed: [2] | [6] | [7] | [8] | [14] | [16]
inactive: all other assays above

CCCCCCC(O)CCCCCCCCCCC(=O)OC (configuration not stated)
active: [8] 53.5 µM
not listed: [12] | [14] | [15] | [16]
inactive: all other assays above

OCCc1ccccn1
not listed: [2] | [4] | [6] | [8] | [15] | [16] | [18] | [20]
inactive: all other assays above

CCCc1c(OCCCCc2nn[nH]n2)ccc(C(C)=O)c1O
inactive: [15] | [1] | [3] | [19] | [17] | [18] | [4] | [5] | [6] | [7] | [9] | [10] | [12] | [13]
active: [8] 20.4 µM | [11] 73.1 µM and 19.2 µM | [12] 30.1 µM | [13] 25.2 µM

C=CCOCC(CC)(CO)COCC=C
not listed: [4] | [7] | [9] | [13] | [16] | [17] | [19] | [20]
inactive: all other assays above
